Here are results for 20 compounds from PubChem BioAssay (NCI).

About 79,000 compounds went through this panel and 15% of them were active in at least one assay; those are over-represented in the sample as a whole. A number with no mark means an inactive call. Calls of active or inactive are those of the source. Rule as the data show it: active = growth inhibition above about 70%; inactive = the rest.

Assay [1] in a line: NCI Yeast Anticancer Drug Screen. Data for the rad50 strain (AID 155).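 Also: 0% = growth of vehicle-only cultures of the same strain.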 Conditions: S. cerevisiae rad50 strain growth inhibition, hits give high values. The method in brief:
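Growth of the mutant yeast was measured after compound exposure and referenced to vehicle-treated cultures.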

Assay [2] can be described thus: NCI Yeast Anticancer Drug Screen. Data for the mec2-1 strain (AID 157). Conditions: S. cerevisiae mec2-1 strain, hits give high values. Summed up:
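mec2-1 yeast strain, carrying an alteration in DNA damage repair or cell cycle control, was exposed to compounds; growth inhibition was measured relative to vehicle-treated controls.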

Assay [3] in a line: NCI Yeast Anticancer Drug Screen. Data for the sgs1 mgt1 strain (AID 161).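 Also: 0% = growth of cultures given vehicle only.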 Conditions: S. cerevisiae sgs1 mgt1 strain, hits give high values. The method in brief: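 Yeast cells carrying a defined DNA-repair defect were exposed to test compounds. Growth inhibition was measured relative to vehicle-treated controls.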
The nature of assay [4]: NCI Yeast Anticancer Drug Screen. Data for the cln2 rad14 strain (AID 165).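 Also: 0% = growth equal to vehicle treated cultures.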 The settings on record: S. cerevisiae cln2 rad14 strain, hits give high values. Summed up:
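Yeast carrying cln2 and rad14 alterations (cell cycle control and DNA damage repair) were exposed to compounds. Growth inhibition was measured against vehicle-treated controls.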

Assay [5] in a line: NCI Yeast Anticancer Drug Screen. Data for the bub3 strain (AID 167). The settings on record: S. cerevisiae bub3 mutant strain, hits give high values. The method in brief:
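Whole-cell yeast assay. The mutant strain was incubated with compounds, and growth inhibition was determined by comparison with vehicle-treated cells.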

The nature of assay [6]: NCI Yeast Anticancer Drug Screen. Data for the mlh1 rad18 strain (AID 175). Conditions: S. cerevisiae mlh1 rad18 strain growth inhibition, hits give high values. The method in brief: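 Growth inhibition of the yeast strain was measured after compound exposure and expressed relative to vehicle-treated controls. The strain carries defined defects in DNA damage repair.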
Where [7] appears, read: at 5.0 µM (retest, dose inferred, filed as 0.5).
The mark [8] stands for this setting: at 50.0 µM (retest, dose inferred, filed as 5.0).

On to `C=C1COC(O)(C2OCOC(C3CC(=O)NC(=O)C3)C2O)C1C` (centres undefined), for which the growth inhibition is 88% (active) in assay [1] (at 50.0 µM unless noted); 91.2% (active) in assay [2] (at 50.0 µM unless noted); 91.5% (active) in assay [3] (at 50.0 µM unless noted); 89.8% (active) in assay [4] (at 50.0 µM unless noted); 89.2% (active) in assay [5] (at 50.0 µM unless noted).
The like results for `C/C(=N\NC(=S)N1CCCCCC1)c1nccnc1C` were, in that order, 85.7% (active), 90.5% (active), 89.7% (active), 86.5% (active) and 87.4% (active).
In the case of `CCCCOC(=O)/C=C\C(=O)NC(N)=O`, the growth inhibition is 4% in assay [1] (setting [7]); 9% in assay [1] (setting [8]); -1% in assay [2] (setting [7]); 7% in assay [2] (setting [8]); 5% in assay [3] (setting [7]); 18% in assay [3] (setting [8]). Also, the growth inhibition in assay [4] (setting [7]) was -3%; in assay [4] (setting [8]), 1%; in assay [5] (setting [7]), 0%; in assay [5] (setting [8]), 6%; in assay [6] (setting [7]), -21%; in assay [6] (setting [8]), 18%.
Take `CC(O)C(=O)NC1CCCCC1` (centres undefined): the growth inhibition in assay [1] (setting [7]) is 3%; in assay [1] (setting [8]), 26%; in assay [2] (setting [7]) it was 1%; in assay [2] (setting [8]) it was 1%; in assay [3] (setting [7]), 1%; in assay [3] (setting [8]), 12%. For the same compound, the growth inhibition in assay [4] (setting [7]) is 1%; in assay [4] (setting [8]), 3%; in assay [5] (setting [7]), 2%; in assay [5] (setting [8]), -4%; in assay [6] (setting [7]), 3%; in assay [6] (setting [8]), 17%.
As to `N#CC(c1ccccc1)c1cccc2ccccc12` (centres undefined), the growth inhibition in assay [1] (setting [7]) was 5%; in assay [1] (setting [8]), 68%; in assay [2] (setting [7]), 3%; in assay [2] (setting [8]), 35%; in assay [3] (setting [7]) it was 1%; in assay [3] (setting [8]) it was 74% (active). For the same compound, the growth inhibition in assay [4] (setting [7]) was -4%; in assay [4] (setting [8]) it was -4%; in assay [5] (setting [7]), 7%; in assay [5] (setting [8]) it was 59%; in assay [6] (setting [7]) it was -25%; in assay [6] (setting [8]), 56%.
As to `COc1cccc2c1C(=O)c1c(O)c3c(c(O)c1C2=O)C[C@@](O)(C(=O)CO)CC3OC1CC(O)C(O)C(C)O1` (some centres undefined), the growth inhibition in assay [1] (at 50.0 µM unless noted) was 72% (active); in assay [2] (at 50.0 µM unless noted), 52.8%; in assay [3] (at 50.0 µM unless noted) it was 33.2%; in assay [4] (at 50.0 µM unless noted), 28.8%; in assay [5] (at 50.0 µM unless noted) it was 63.2%.
The like results for `COc1cc(-c2cc(=O)c3c(O)c(OC)c(OC)c(OC)c3o2)cc(OC)c1OC` were, in that order, -9.45%, -2.7%, -10.8%, -10% and -20.8%.
Consider `COc1cccc(N2C(=O)C3c4[nH]c5ccccc5c4C4c5ccccc5CCC4C3C2=O)c1` (centres undefined), for which the growth inhibition was -0.1% in assay [1] (at 50.0 µM unless noted); 4.4% in assay [2] (at 50.0 µM unless noted); 5.05% in assay [3] (at 50.0 µM unless noted); 2.95% in assay [4] (at 50.0 µM unless noted); -0.6% in assay [5] (at 50.0 µM unless noted); 20.9% in assay [6] (at 50.0 µM unless noted).
`O=C1c2cc3c(cc2CC12Cc1cc4c(cc1C2=O)CCC4)CCCC3` (centres undefined): the growth inhibition in assay [1] (at 50.0 µM unless noted) was 6.45%; in assay [2] (at 50.0 µM unless noted) it was -52.5%; in assay [3] (at 50.0 µM unless noted), 1.45%; in assay [4] (at 50.0 µM unless noted), -29.1%; in assay [5] (at 50.0 µM unless noted) it was 0.35%; in assay [6] (at 50.0 µM unless noted), -22.5%.
As to `COc1ccc(C(NC(N)=O)c2cc3c(cc2OC(C)=O)OCO3)cc1` (centres undefined), the growth inhibition is -7.25% in assay [1] (at 50.0 µM unless noted); -1.95% in assay [2] (at 50.0 µM unless noted); -6.65% in assay [3] (at 50.0 µM unless noted); -9.05% in assay [4] (at 50.0 µM unless noted); 5.7% in assay [5] (at 50.0 µM unless noted); -0.4% in assay [6] (at 50.0 µM unless noted).
Turning to `CC(=O)Nc1cc(Cl)ccc1F`, the growth inhibition in assay [1] (at 50.0 µM unless noted) was 14.1%; in assay [2] (at 50.0 µM unless noted) it was -6.15%; in assay [3] (at 50.0 µM unless noted), 12.4%; in assay [4] (at 50.0 µM unless noted) it was -7.1%; in assay [5] (at 50.0 µM unless noted), -0.7%; in assay [6] (at 50.0 µM unless noted), 17.9%.
For `NC(=O)CSc1c2cc(O)ccc2nc2ccc(O)cc12`, the growth inhibition in assay [1] (at 50.0 µM unless noted) was -17.8%; in assay [2] (at 50.0 µM unless noted), -6.95%; in assay [3] (at 50.0 µM unless noted), -12.6%; in assay [4] (at 50.0 µM unless noted) it was 37.5%; in assay [5] (at 50.0 µM unless noted) it was -19.4%; in assay [6] (at 50.0 µM unless noted) it was 26.7%.
For `CN(C)C(=O)Sc1ccc(C(C)(C)C)cc1`, the growth inhibition in assay [1] (at 50.0 µM unless noted) is 8.3%; in assay [2] (at 50.0 µM unless noted) it was -8.1%; in assay [3] (at 50.0 µM unless noted), -15.7%; in assay [4] (at 50.0 µM unless noted), -41.5%; in assay [5] (at 50.0 µM unless noted) it was -1.65%; in assay [6] (at 50.0 µM unless noted), -28.2%.
`CC1(C)SCc2nc3ccccc3n21`: the growth inhibition is -9.75% in assay [1] (at 50.0 µM unless noted); -34.9% in assay [2] (at 50.0 µM unless noted); 12.2% in assay [3] (at 50.0 µM unless noted); 21.9% in assay [4] (at 50.0 µM unless noted); 19.1% in assay [5] (at 50.0 µM unless noted); 6.3% in assay [6] (at 50.0 µM unless noted).
As for `CCCCOC(=O)C1CN2C=CC=NC2=NC1(C(F)(F)F)C(F)(F)F` (centres undefined), the growth inhibition in assay [1] (at 50.0 µM unless noted) was -16.1%; in assay [2] (at 50.0 µM unless noted) it was 27%; in assay [3] (at 50.0 µM unless noted), 6.6%; in assay [4] (at 50.0 µM unless noted), 0.95%; in assay [5] (at 50.0 µM unless noted), 3.35%; in assay [6] (at 50.0 µM unless noted) it was -43.1%.
Consider `CN(C)C1=CC(=S)NC(c2ccccc2)C1` (centres undefined), for which the growth inhibition in assay [1] (at 50.0 µM unless noted) is -2.35%; in assay [2] (at 50.0 µM unless noted) it was -16.1%; in assay [3] (at 50.0 µM unless noted) it was -3.7%; in assay [4] (at 50.0 µM unless noted), -11.8%; in assay [5] (at 50.0 µM unless noted), -15%; in assay [6] (at 50.0 µM unless noted) it was -0.55%.
Regarding `CCOC(=O)N/N=C/c1ccccc1C`, the growth inhibition in assay [1] (at 50.0 µM unless noted) is -9.05%; in assay [2] (at 50.0 µM unless noted), -3.15%; in assay [3] (at 50.0 µM unless noted) it was -6.9%; in assay [4] (at 50.0 µM unless noted), 25.2%; in assay [5] (at 50.0 µM unless noted), -3.5%; in assay [6] (at 50.0 µM unless noted) it was -15.4%.
`CC(/C=C/C(=O)c1sc(-n2nc(-c3ccccc3)cc2-c2ccccc2)nc1C)=C\c1ccccc1`: the growth inhibition in assay [1] (at 50.0 µM unless noted) was 21.9%; in assay [2] (at 50.0 µM unless noted) it was 5.25%; in assay [3] (at 50.0 µM unless noted) it was 25.9%; in assay [4] (at 50.0 µM unless noted) it was 8.85%; in assay [5] (at 50.0 µM unless noted), 44.8%; in assay [6] (at 50.0 µM unless noted) it was 20.7%.
Regarding `CC(C)c1ccccc1NC(=O)CCC(=O)NN`, the growth inhibition in assay [1] (at 50.0 µM unless noted) is -11.1%; in assay [2] (at 50.0 µM unless noted), -7.95%; in assay [3] (at 50.0 µM unless noted), -7.95%; in assay [4] (at 50.0 µM unless noted), 6.1%; in assay [5] (at 50.0 µM unless noted) it was -17.8%; in assay [6] (at 50.0 µM unless noted) it was -11.7%.
On to `COc1ccc(CCNC(=O)CCN2C(=O)CCC2=O)cc1OC`, for which the growth inhibition in assay [1] (at 50.0 µM unless noted) was 8.7%; in assay [2] (at 50.0 µM unless noted), -12.8%; in assay [3] (at 50.0 µM unless noted), 1.55%; in assay [4] (at 50.0 µM unless noted) it was -3.25%; in assay [5] (at 50.0 µM unless noted), -14.8%; in assay [6] (at 50.0 µM unless noted), -2.9%.
